Assay results reported in the OligoGym collection.

target: PML; assay: pooled miR-30 sensor sort-seq; sequence = guide strand; conditions: shRNA
Note: reference of the scale not given here.

Sequence	sensor-assay potency score (higher = more potent)
AAGTCTGAGAGTCACCTGCTGT	-0.995
TATCTTTCTACATGGATGGAGT	-0.448
TATTGGAGACATCCTCTCCATA	-1.32
TTCTTGAGTTTGAAGCTGCTGG	-0.233
TTGTATTGGAGACATCCTCTCC	-0.965
TACAGCTGCATCTTTCCCCTGG	0.227
TCGTGCTTGAGGAACCACTGGT	0.0745
TTTCTCGCCAGGTAGGTCTGGG	0.0297
TTGTATTGGAGACATCCAGGTC	-0.853
TTCATTGTCAATCTTGAGGTCA	0.253
TCCATCTTGATGACCTTCCTGG	-0.889

target: PNPLA3; assay: as above; conditions: shRNA

Sequence	sensor-assay potency score (higher = more potent)
TCTGCTTTGGTCTCTGCTGGAC	-0.599
TTCGTGGACTTGACTTTAGGGC	-0.495
TTGCTTAAGTTGAAGGATGGAT	-0.584
TAGAAGGGGATGAAGCAGGAAC	-0.79
TAGCAGCTCATCTCCCTCCAGC	-1.05
TTACATAAGACATTATCCTAAT	-0.725
TCTTGCTCATGTATCCACCTTT	-0.0736
TTTGCAGAGACCCTGTCGGAGG	-0.649
TAAGACATTATCCTAATGGGTA	-0.331
ATTACATAAGACATTATCCTAA	-0.605
TATCGCACGCCTCTGAAGGAAG	-1.42
TAGCAAGTTGCAAATCTTGCTC	-0.46

target: POLG; assay: as above; conditions: shRNA

Sequence	sensor-assay potency score (higher = more potent)
TAATCCAGTTCTTCTACCGTTT	-0.468
TTGAACATTTCTGACTCTGTGC	0.0886
TATGGCACTATTGTCAGTGAGC	-0.848
TTGTAGGCAAACATGCACCTGG	0.0528
TTAAACTGCATTAGTAAGCGCT	-0.404
TTATTGAACATTTCTGACTCTG	0.362
TTGTCCTGTAGTCCACACCGAT	-1.34
TTCCTCATCATAGTCGGGGTGC	0.36
TATTGAACATTTCTGACTCTGT	0.187
TTGGCTGCTATCCACAGACTGC	-1.02
ATTACAGCTATTACCATCCTTG	-0.0536
TTTAGGTGTGACCCGCATCTGC	-1.03

target: POLH; assay: as above; conditions: shRNA

Sequence	sensor-assay potency score (higher = more potent)
TAGCTTTTGTAGTCTCTCTTGT	-0.253
TAACTTCTTAGCATCATCTGCC	0.509
ATAACTTCTTAGCATCATCTGC	-0.998
TATTGTGTGAAATTCCAGCTGA	0.557
TAACTTTCTGCCTTTCTGCAGC	-0.259
